Measured values taken from PubChem BioAssay (NCI).
The panel holds about 79,000 compounds, 15% with a hit somewhere; the sample as a whole holds those more often. Unmarked numbers belong to inactive results. Calls of active or inactive are those of the source. No stated cut-off is given here; in the data, active means growth inhibition above about 70%; inactive means the rest.

What was measured:
[1] = NCI Yeast Anticancer Drug Screen. Data for the rad50 strain (AID 155);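 further: 0% = growth of vehicle-only cultures of the same strain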; settings: S. cerevisiae rad50 strain growth inhibition, hits give high values
Method in brief: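 Relative growth inhibition (compound vs vehicle) was measured in yeast with a defined repair-gene alteration.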

[2] = NCI Yeast Anticancer Drug Screen. Data for the mec2-1 strain (AID 157); settings: S. cerevisiae mec2-1 strain, hits give high values
Method in brief: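 Growth inhibition is read against vehicle-treated controls after compound exposure of the mec2-1 yeast strain, which is defective in DNA damage repair or cell cycle control.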

[3] = NCI Yeast Anticancer Drug Screen. Data for the sgs1 mgt1 strain (AID 161);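 further: 0% = growth of cultures given vehicle only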; settings: S. cerevisiae sgs1 mgt1 strain, hits give high values
Method in brief: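 Compounds are added to genetically altered yeast, and growth is compared with cultures given vehicle alone to give percent inhibition.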

[4] = NCI Yeast Anticancer Drug Screen. Data for the cln2 rad14 strain (AID 165);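 further: 0% = growth equal to vehicle treated cultures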; settings: S. cerevisiae cln2 rad14 strain, hits give high values
Method in brief: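 Growth inhibition, relative to vehicle-treated controls, is the read-out. The test organism is a yeast strain with defined genetic alterations, cln2 rad14.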

[5] = NCI Yeast Anticancer Drug Screen. Data for the bub3 strain (AID 167); settings: S. cerevisiae bub3 mutant strain, hits give high values
Method in brief: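 Screening used yeast with an engineered genetic alteration affecting cell cycle control. Compound-exposed cultures were compared with vehicle cultures, and reduced growth was taken as inhibition.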

[6] = NCI Yeast Anticancer Drug Screen. Data for the mlh1 rad18 strain (AID 175); settings: S. cerevisiae mlh1 rad18 strain growth inhibition, hits give high values
Method in brief: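 Cells of a genetically altered yeast strain, deficient in DNA damage repair, were treated with compound. Their growth was then compared with that of vehicle-treated cultures to give inhibition.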

[7] = at 5.0 µM (retest, dose inferred, filed as 0.5)
[8] = at 50.0 µM (retest, dose inferred, filed as 5.0)

| Structure (SMILES) | growth inhibition [1, 7] | growth inhibition [1, 8] | growth inhibition ([1]; at 50.0 µM) | growth inhibition [2, 7] | growth inhibition [2, 8] | growth inhibition ([2]; at 50.0 µM) | growth inhibition [3, 7] | growth inhibition [3, 8] | growth inhibition ([3]; at 50.0 µM) | growth inhibition [4, 7] | growth inhibition [4, 8] | growth inhibition ([4]; at 50.0 µM) | growth inhibition [5, 7] | growth inhibition [5, 8] | growth inhibition ([5]; at 50.0 µM) | growth inhibition [6, 7] | growth inhibition [6, 8] | growth inhibition ([6]; at 50.0 µM) |
| --- | --- | --- | --- | --- | --- | --- | --- | --- | --- | --- | --- | --- | --- | --- | --- | --- | --- | --- |
| O=C(Nc1ccc(C2=NCCN2)cc1)c1cc(C(=O)Nc2ccc(C3=NCCN3)cc2)cc(C(=O)Nc2ccc(C3=NCCN3)cc2)c1 | 37% | 96% (active) | 99% (active) | 5% | 94% (active) | 99% (active) | 16% | 95% (active) | 98.8% (active) | 13% | 62% | 90.1% (active) | 23% | 99% (active) | 98.8% (active) | 25% | 98% (active) | 99% (active) |
| O=C(c1cccs1)N(C(=S)N1CCN(c2ccccn2)CC1)c1ccccc1 | 10% | 16% | 15.4% | -8% | 8% | 7.85% | 3% | 1% | 36.6% | 6% | 10% | 20.8% | -2% | 3% | 16.1% | -3% | 14% | 63.8% |
| O=NNc1ccc(Sc2ccc3ccccc3c2)cn1 | 21% | 41% | 21.5% | 24% | 36% | 12.2% | 20% | 27% | 19.1% | 32% | 43% | 24.8% | 30% | 37% | 35% | 25% | 47% | 51.5% |
| NC(=O)c1ccccc1OC(=O)NCCO | 6% | -3% | 3.2% | -2% | -5% | -1.7% | 3% | 2% | -1.2% | -1% | -7% | 35.8% | -4% | 3% | 1.7% | 0% | 7% | 7.35% |
| O=c1c2ccccc2sc2c1c(N(CCO)CCO)cc1ccccc12 | 45% | 94% (active) | 97.5% (active) | 6% | 94% (active) | 95.8% (active) | 12% | 93% (active) | 97.9% (active) | -7% | 78% (active) | 96.2% (active) | -5% | 93% (active) | 96.8% (active) | 19% | 95% (active) | 97.6% (active) |
| O=C(/C(=N/O)[n+]1ccccc1)c1ccccc1 | -4% | 69% | 73.2% (active) | -3% | 60% | 26.8% | -9% | 33% | 41.7% | -6% | -7% | -10.8% | -1% | 94% (active) | 41.8% | 4% | 53% | 78.5% (active) |
| CC1CN(CCCN2c3ccccc3Sc3ccc(Cl)cc32)C(C)(C)C1 (stereo not given) | 1% | 99% (active) | 99.7% (active) | 5% | 100% (active) | 99.8% (active) | 17% | 100% (active) | 99.8% (active) | 10% | 99% (active) | 99.3% (active) | 21% | 100% (active) | 99.3% (active) | 9% | 99% (active) | 99.8% (active) |
| C/C(=C/C(=O)/C=C/c1ccccc1)c1c(C)[nH]c2ccccc12 | -24% | -3% | 4.3% | -17% | 3% | -19.1% | -6% | -4% | -7.4% | 1% | -6% | 34.4% | 0% | 1% | 81.9% (active) | 4% | 16% | -0.4% |
| C=CC1(C)CCC2C(=CCC3C(C)(C(=O)O)CCCC23C)C1 (stereo not given) (tested in a mixture with another compound) | -5% | 61% | 65.1% | 0% | 87% (active) | 74.2% (active) | -5% | 59% | 32.4% | -28% | 66% | 76.8% (active) | -17% | 66% | 64.2% | 6% | 84% (active) | 72% (active) |
| O=C1c2ccc(Cl)cc2C(=O)c2cc(Cl)ccc21 | 7% | 99% (active) | 91.9% (active) | 11% | 98% (active) | 46.5% | 3% | 99% (active) | 65.3% | -12% | 99% (active) | 14.3% | 19% | 99% (active) | 89.2% (active) | 8% | 99% (active) | 77% (active) |
